Reference: PubChem BioAssay (NCATS)
Results filed as inconclusive are left out. Where a call stands in place of a potency, no number is given. Calls of active or inactive are those of the source. Calls follow the shape of the dose curve; as a rule, active = well fitted inhibition curve with a large enough effect; inconclusive = small, poorly fitted or top-dose-only effect; inactive = flat fitted curve, though single readings scatter.

How the values were obtained:
[1] = biological target: Luciferin 4-monooxygenase (Photinus pyralis) (UniProt P08659); experiment: Biochemical firefly luciferase enzyme assay for NPC (AID 624030); also: nearly all actives have a fitted effect of over 70% in size
Luciferin 4-monooxygenase (Photinus pyralis), sequence (P08659 whole entry, looked up): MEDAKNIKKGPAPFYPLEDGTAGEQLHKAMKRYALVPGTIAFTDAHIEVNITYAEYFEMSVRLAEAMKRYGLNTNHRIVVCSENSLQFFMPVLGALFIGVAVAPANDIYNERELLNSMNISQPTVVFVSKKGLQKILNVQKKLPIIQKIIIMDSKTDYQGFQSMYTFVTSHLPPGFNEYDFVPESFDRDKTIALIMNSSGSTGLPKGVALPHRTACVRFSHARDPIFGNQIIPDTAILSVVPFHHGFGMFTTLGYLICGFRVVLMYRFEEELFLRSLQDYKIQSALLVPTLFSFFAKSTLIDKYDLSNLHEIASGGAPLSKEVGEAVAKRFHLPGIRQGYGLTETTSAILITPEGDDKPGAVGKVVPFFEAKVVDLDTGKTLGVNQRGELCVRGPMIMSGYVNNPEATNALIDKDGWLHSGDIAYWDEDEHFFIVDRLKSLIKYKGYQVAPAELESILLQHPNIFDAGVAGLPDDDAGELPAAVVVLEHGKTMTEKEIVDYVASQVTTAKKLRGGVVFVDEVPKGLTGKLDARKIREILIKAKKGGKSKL
Procedure, shortened: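 Purified P. pyralis luciferase at 10 nM in 50 mM Tris Acetate (final), luminescence read within 5 minutes of enzyme addition to compounds. Activity normalised to PTC124 versus DMSO; concentration-response curves classed by r2, magnitude and activity.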

[2] = biological target: Voltage-gated inwardly rectifying potassium channel KCNH2 (Homo sapiens) (UniProt Q12809); experiment: qHTS Assay for Small Molecule Inhibitors of the Human hERG Channel Activity (AID 588834);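 also: lower thallium flux fluorescence means stronger hERG block; nearly all actives have a fitted effect of over 50% in size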
Voltage-gated inwardly rectifying potassium channel KCNH2 (Homo sapiens), sequence (Q12809 whole entry, looked up): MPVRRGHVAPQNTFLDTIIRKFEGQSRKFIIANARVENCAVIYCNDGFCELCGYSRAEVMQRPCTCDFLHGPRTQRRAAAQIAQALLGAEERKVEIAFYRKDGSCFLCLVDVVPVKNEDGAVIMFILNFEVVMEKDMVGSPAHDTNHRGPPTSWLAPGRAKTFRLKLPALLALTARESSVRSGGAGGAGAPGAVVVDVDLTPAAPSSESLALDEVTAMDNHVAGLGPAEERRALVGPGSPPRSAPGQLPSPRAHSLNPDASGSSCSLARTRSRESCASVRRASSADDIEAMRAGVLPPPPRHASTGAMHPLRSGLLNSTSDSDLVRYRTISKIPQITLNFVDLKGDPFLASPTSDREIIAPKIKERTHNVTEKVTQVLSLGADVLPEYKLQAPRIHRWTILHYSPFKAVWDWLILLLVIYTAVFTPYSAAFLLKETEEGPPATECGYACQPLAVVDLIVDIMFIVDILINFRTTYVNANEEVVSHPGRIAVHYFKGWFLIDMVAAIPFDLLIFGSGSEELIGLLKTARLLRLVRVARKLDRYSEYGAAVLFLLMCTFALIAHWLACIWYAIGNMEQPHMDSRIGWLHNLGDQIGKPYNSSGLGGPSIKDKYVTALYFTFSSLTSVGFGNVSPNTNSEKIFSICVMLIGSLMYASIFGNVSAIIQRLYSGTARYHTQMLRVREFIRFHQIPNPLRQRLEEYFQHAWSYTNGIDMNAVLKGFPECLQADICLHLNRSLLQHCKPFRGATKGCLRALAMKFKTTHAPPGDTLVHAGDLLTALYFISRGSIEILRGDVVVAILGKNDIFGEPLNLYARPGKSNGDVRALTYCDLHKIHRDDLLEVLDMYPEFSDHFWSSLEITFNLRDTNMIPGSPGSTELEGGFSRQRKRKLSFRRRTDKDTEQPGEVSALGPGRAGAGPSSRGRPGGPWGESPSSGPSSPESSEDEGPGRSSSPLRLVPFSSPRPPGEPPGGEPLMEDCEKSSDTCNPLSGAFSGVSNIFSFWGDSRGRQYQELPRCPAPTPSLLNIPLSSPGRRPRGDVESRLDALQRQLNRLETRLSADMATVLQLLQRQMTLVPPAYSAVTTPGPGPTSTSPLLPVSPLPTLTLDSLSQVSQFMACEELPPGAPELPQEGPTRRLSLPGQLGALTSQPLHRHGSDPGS
Procedure, shortened: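 In hERG-transduced U2OS cells, dye-loaded for 1 hr at room temperature in dark, test compounds incubated 10 min at 37 °C before thallium stimulation. AC50 values derived by Hill modelling of concentration-response.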
Potency is read from the fitted curve at half-maximal effect.

N=C(N)N
Potency [1]: inactive

CN1[C@@H](CC(=O)c2ccccc2)CCC[C@H]1C[C@H](O)c1ccccc1
Potency [2]: 1.41 µM (active)
Potency [1]: inactive

N.N.O=C(O)C1(C(=O)O)CCC1.[Pt]
Potency [2]: inactive
Potency [1]: inactive

COc1cc(/C=C/C(=O)N2CCN(CC(=O)N3CCCC3)CC2)cc(OC)c1OC
Potency [2]: inactive
Potency [1]: inactive

CN1CC(=O)N/C1=N/C(=O)Nc1cccc(Cl)c1
Potency [2]: inactive
Potency [1]: inactive

O=C(O)[C@H](CC(=O)N1C[C@H]2CCCC[C@H]2C1)Cc1ccccc1
Potency [2]: inactive
Potency [1]: inactive

CC(N)C(=O)OC(C)(C)Cc1ccc(Cl)cc1 (stereo unspecified)
Potency [1]: inactive

[O-][n+]1ccccc1SSc1cccc[n+]1[O-]
Potency [2]: inactive
Potency [1]: 2.56 µM (active)

CO[C@@]1(NC(=O)Cc2cccs2)C(=O)N2C(C(=O)O)=C(COC(N)=O)CS[C@@H]21
Potency [1]: inactive

COc1ccc(/C=C/C(=O)Nc2ccccc2C(=O)O)cc1OC
Potency [2]: inactive
Potency [1]: 0.181 µM (active)

Clc1ccccc1-c1nc(-c2ccncc2)no1
Potency [2]: inactive
Potency [1]: 3.61 µM (active)

Cc1c(N)c(=O)n(-c2ccccc2)n1C
Potency [1]: inactive

Cc1ccccc1CNc1ncnc2c1ncn2C1OC(CO)C(O)C1O (stereo unspecified)
Potency [2]: inactive
Potency [1]: inactive

Cc1[nH]cnc1CN1CCc2c(c3ccccc3n2C)C1=O
Potency [1]: inactive

CC1(C)[C@@H](O)CC[C@]2(C)[C@H]3C(=O)C=C4[C@@H]5C[C@@](C)(C(=O)O)CC[C@]5(C)CC[C@@]4(C)[C@]3(C)CC[C@@H]12
Potency [1]: inactive

CC1(C)C[C@@H]1C(=O)N/C(=C\CCCCSC[C@H](N)C(=O)O)C(=O)O
Potency [2]: inactive
Potency [1]: inactive

COc1cc2c3cc1Oc1cc(ccc1O)C[C@@H]1c4c(cc(OC)c(O)c4Oc4ccc(cc4)C[C@@H]3N(C)CC2)CC[N+]1(C)C
Potency [2]: inactive
Potency [1]: inactive

C=C(Nc1ccc(OCC)cc1)Nc1ccc(OCC)cc1
Potency [2]: 14.1 µM (active)
Potency [1]: inactive

C=CCN1C(=O)C(CC(C)C)NC1=S (stereo unspecified)
Potency [2]: inactive
Potency [1]: inactive

N=c1ccn2c(n1)O[C@H]1[C@H](O)[C@@H](CO)O[C@H]12
Potency [2]: inactive
Potency [1]: inactive

O=C(CCN1CCN(CCO)CC1)N1c2ccccc2Sc2ccc(C(F)(F)F)cc21
Potency [1]: inactive

O=C(O)Cc1ccc(-c2ccccc2)cc1
Potency [2]: inactive
Potency [1]: inactive

Nc1ccc(C(=O)O)c(O)c1
Potency [2]: inactive
Potency [1]: inactive

CC1OC1P(=O)(O)O (stereo unspecified)
Potency [1]: inactive

CCCCCCOc1ccccc1C(N)=O
Potency [2]: inactive
Potency [1]: inactive

CCCC(=O)OC[C@@H](OC(=O)CCC)[C@@H](OC(=O)CCC)[C@H](Cn1c2nc(=O)[nH]c(=O)c-2nc2cc(C)c(C)cc21)OC(=O)CCC
Potency [2]: 10 µM (active)
Potency [1]: inactive

Oc1c(Br)cc(Br)c2cccnc12
Potency [2]: inactive
Potency [1]: inactive

CCC1C(=O)OCC1Cc1cncn1C (stereo unspecified)
Potency [1]: inactive

O=C1CN(/N=C/c2ccc(-c3ccc([N+](=O)[O-])cc3)o2)C(=O)N1
Potency [1]: inactive

NC(=O)C(c1ccccc1)(c1ccccc1)[C@@H]1CCN(CCc2ccc3c(c2)CCO3)C1
Potency [1]: inactive

CCOC(=O)c1ccccc1O
Potency [2]: inactive
Potency [1]: inactive
